Laboratory results published in PubChem BioAssay (EPA / NIEHS).
Active and inactive are the calls of the source. How the source made its calls: active means hit-call score of the fitted dose curve at least 0.9, where 1 is the maximum; inactive means score below 0.9.

Experiments:
Details in all cases: mRNA level, 48 h; actives raise or lower the signal
[1] = read-out: Pro-epidermal growth factor (Homo sapiens) (UniProt P01133); assay: LTEA_HepaRG_EGF: Life Technologies and Expression Analysis (LTEA) Assay for Epidermal growth factor (EGF) using HepaRG (AID 2283489)
How it was run: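 HepaRG, 48 h dosing, 100 uM top, half-log x8, 0.5% DMSO. Readout: TaqMan qRT-PCR (Fluidigm array), housekeeping-normalized. Gain or loss of signal fit vs DMSO.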

[2] = read-out: Early growth response protein 1 (EGR1) transcription factor, EGR1 (gene 1958); assay: LTEA_HepaRG_EGR1: Life Technologies and Expression Analysis (LTEA) Assay for Early growth response protein 1 (EGR1) transcription factor using HepaRG (AID 2283490)
How it was run: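 Differentiated HepaRG cells in serum-free induction medium exposed 48 hours, duplicate, to 8 half-log concentrations up to 100 uM in 0.5% DMSO. EGR1 mRNA measured by TaqMan qRT-PCR, normalized to ACTB, GAPDH, POLR2A; bidirectional fit versus DMSO.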

[3] = read-out: Ezrin (EZR), EZR (gene 7430); assay: LTEA_HepaRG_EZR: Life Technologies and Expression Analysis (LTEA) Assay for Ezrin (EZR) using HepaRG (AID 2283491)
How it was run: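 EZR transcript levels came from Fluidigm qRT-PCR and were normalized to three housekeeping genes after 48 h chemical exposure of HepaRG cells. Dosing used an 8-point half-log series with a 100 uM top concentration in 0.5% DMSO, tested in duplicate; both directions were fitted versus vehicle.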

[4] = read-out: Cytochrome P450 3A7 (Homo sapiens) (UniProt P24462); assay: LTEA_HepaRG_CYP3A7: Life Technologies and Expression Analysis (LTEA) Assay for CYP3A7 using HepaRG (AID 2283492)
How it was run: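 Human HepaRG liver cells, 48 h post-plating, switched to serum-free induction medium and exposed in duplicate for 48 h. Dosing: 100 uM top, half-log dilutions, 8 points, 0.5% DMSO vehicle. Read-out: CYP3A7 mRNA, gain or loss fitted against DMSO baseline.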

CYP3A5 (gene 1577) = assay: LTEA_HepaRG_CYP3A5: Life Technologies and Expression Analysis (LTEA) Assay for CYP3A5 using HepaRG (AID 2283493)
How it was run: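 HepaRG plated 48 h, switched to serum-free induction medium, chemicals added 48 h (max 100 uM, half-log, 0.5% DMSO). RNA isolated; CYP3A5 by TaqMan qRT-PCR. Gain/loss vs DMSO.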

[5] = read-out: Fatty Acid-Binding Protein 1 (FABP1), FABP1 (gene 2168); assay: LTEA_HepaRG_FABP1: Life Technologies and Expression Analysis (LTEA) Assay for Fatty Acid-Binding Protein 1 (FABP1) using HepaRG (AID 2283494)
How it was run: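 Differentiated human HepaRG cells exposed 48 h in serum-free induction medium to eight half-log concentrations up to 100 uM (0.5% DMSO), duplicate. FABP1 mRNA by qRT-PCR, normalised to ACTB, GAPDH, POLR2A; bidirectional fitting against DMSO.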

[6] = read-out: Cytochrome P450 7A1 (Homo sapiens) (UniProt P22680); assay: LTEA_HepaRG_CYP7A1: Life Technologies and Expression Analysis (LTEA) Assay for Cytochrome P450 7A1 (CYP7A1) using HepaRG (AID 2283496)
How it was run: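 HepaRG cells plated 48 h, then switched to serum-free induction medium and exposed in duplicate for 48 h to 8-point half-log series from 100 uM in 0.5% DMSO. CYP7A1 mRNA by qRT-PCR (TaqMan), normalized to ACTB/GAPDH/POLR2A; bidirectional fit versus DMSO.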

[7] = read-out: Glutathione S-Transferase (GSTA2), GSTA2 (gene 2939); assay: LTEA_HepaRG_GSTA2: Life Technologies and Expression Analysis (LTEA) Assay for Glutathione S-Transferase (GSTA2) using HepaRG (AID 2283497)
How it was run: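 Differentiated human HepaRG cells were exposed in duplicate for 48 h in serum-free induction medium, 8 points from 100 uM top in half-log steps, 0.5% DMSO. GSTA2 mRNA was measured by TaqMan qRT-PCR, normalized to ACTB, GAPDH and POLR2A; bidirectional fit versus DMSO.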

[8] = read-out: growth arrest and DNA damage 45 (GADD45G), GADD45G (gene 10912); assay: LTEA_HepaRG_GADD45G: Life Technologies and Expression Analysis (LTEA) Assay for growth arrest and DNA damage 45 (GADD45G) using HepaRG (AID 2283499)
How it was run: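 Gain or loss of GADD45G mRNA, quantified by TaqMan qRT-PCR against three housekeeping genes, is fitted in both directions relative to 0.5% DMSO. Human HepaRG cultures receive test chemical for 48 h at up to 100 uM.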

[9] = read-out: Glutamate-cysteine ligase regulatory (GCLM), GCLM (gene 2730); assay: LTEA_HepaRG_GCLM: Life Technologies and Expression Analysis (LTEA) Assay for Glutamate-cysteine ligase regulatory (GCLM) using HepaRG (AID 2283500)
How it was run: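 Cells were plated, cultured 48 h, switched to serum-free induction medium, then dosed in duplicate for 48 h at eight half-log concentrations up to 100 uM. RNA was then profiled by qRT-PCR; gain or loss versus DMSO was fitted.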

[10] = read-out: Heat shock 70 kDa protein 1 (HSPA1A), gene 3303; assay: LTEA_HepaRG_HSPA1A: Life Technologies and Expression Analysis (LTEA) Assay for Heat shock 70 kDa protein 1 (HSPA1A) using HepaRG (AID 2283502)
How it was run: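 Readout is HSPA1A transcript level by microfluidic qRT-PCR, normalized to three housekeeping genes and analysed for gain or loss of signal relative to 0.5% DMSO. Human HepaRG cultures received test chemicals for 48 h at up to 100 uM.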

[11] = read-out: Hypoxia-inducible factor 1-alpha (Homo sapiens) (UniProt Q16665); assay: LTEA_HepaRG_HIF1A: Life Technologies and Expression Analysis (LTEA) Assay for Hypoxia-inducible factor 1 (HIF1A) Trancription factor using HepaRG (AID 2283503)
How it was run: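 Differentiated HepaRG cells in serum-free induction medium exposed 48 h, in duplicate, to 8-point half-log series from 100 uM in 0.5% DMSO. HIF1A mRNA measured by TaqMan qRT-PCR, normalized to ACTB/GAPDH/POLR2A, fitted bidirectionally versus DMSO.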

[12] = read-out: 3-Hydroxy-3-Methylglutaryl-CoA Synthase 2 (HMGCS2), HMGCS2 (gene 3158); assay: LTEA_HepaRG_HMGCS2: Life Technologies and Expression Analysis (LTEA) Assay for 3-Hydroxy-3-Methylglutaryl-CoA Synthase 2 (HMGCS2) using HepaRG (AID 2283504)
How it was run: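 HepaRG, plated 48 h then switched to serum-free induction media; cmpd 8-pt, max 100 uM, 1/2-log, 0.5% DMSO, n=2, 48 h. HMGCS2 mRNA by Fluidigm TaqMan qRT-PCR, ACTB/GAPDH/POLR2A norm; bidirectional fit vs DMSO.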

HGF (gene 3082) = assay: LTEA_HepaRG_HGF: Life Technologies and Expression Analysis (LTEA) Assay for Hepatocyte Growth Facto (HGF) using HepaRG (AID 2283505)
How it was run: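 Read-out is HGF transcript level by qRT-PCR, normalized to three housekeeping genes, fitted bidirectionally against 0.5% DMSO vehicle. Human HepaRG cells received test chemicals for 48 h at up to 100 uM.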

[13] = read-out: Insulin Like Growth Factor 1 (IGF1), IGF1 (gene 3479); assay: LTEA_HepaRG_IGF1: Life Technologies and Expression Analysis (LTEA) Assay for Insulin Like Growth Factor 1 (IGF1) using HepaRG (AID 2283506)
How it was run: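 HepaRG, plated 48 h, then switched to serum-free induction media; test chemical 8-pt half-log from 100 uM (0.5% DMSO), duplicate, 48 h. Lysis in RLT, TaqMan qRT-PCR, norm. ACTB/GAPDH/POLR2A. Bidirectional fit vs DMSO.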

[14] = read-out: Intercellular Adhesion Molecule 1 (ICAM1), ICAM1 (gene 3383); assay: LTEA_HepaRG_ICAM1: Life Technologies and Expression Analysis (LTEA) Assay for Intercellular Adhesion Molecule 1 (ICAM1) using HepaRG (AID 2283507)
How it was run: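 Readout is qRT-PCR mRNA level, normalized to three housekeeping genes and fitted bidirectionally against 0.5% DMSO vehicle. Human HepaRG cultures received compound for 48 h, top concentration 100 uM with half-log dilutions.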

[15] = read-out: Insulin-like growth factor-binding protein 1 (IGFBP1), IGFBP1 (gene 3484); assay: LTEA_HepaRG_IGFBP1: Life Technologies and Expression Analysis (LTEA) Assay for Insulin-like growth factor-binding protein 1 (IGFBP1) using HepaRG (AID 2283508)
How it was run: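 Thawed HepaRG cells are plated for 48 h, switched to serum-free induction medium, then dosed in duplicate for another 48 h (100 uM top, half-log steps). Lysates in RLT go to qRT-PCR, and gain or loss of signal is fitted relative to vehicle.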

[16] = read-out: Glutathione S-transferase M3 (GSTM3), GSTM3 (gene 2947); assay: LTEA_HepaRG_GSTM3: Life Technologies and Expression Analysis (LTEA) Assay for Glutathione S-transferase M3 (GSTM3) using HepaRG (AID 2283501)
How it was run: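 HepaRG, plated 48 h, then serum-free induction medium; test chemical 48 h, duplicate; 100 uM top, half-log x8, 0.5% DMSO. Read-out: GSTM3 mRNA (TaqMan qRT-PCR, Fluidigm array). Bidirectional fit vs DMSO.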

[17] = read-out: Glutamate-cysteine ligase catalytic (GCLC), GCLC (gene 2729); assay: LTEA_HepaRG_GCLC: Life Technologies and Expression Analysis (LTEA) Assay for Glutamate-cysteine ligase catalytic (GCLC) using HepaRG (AID 2283498)
How it was run: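 Differentiated HepaRG cells exposed 48 h in serum-free induction medium, eight-point half-log series topping at 100 uM in 0.5% DMSO, duplicates. GCLC mRNA by qRT-PCR normalized to ACTB, GAPDH and POLR2A, fitted bidirectionally versus DMSO.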

[18] = read-out: Cytochrome P450 4A22 (Homo sapiens) (UniProt Q5TCH4); assay: LTEA_HepaRG_CYP4A22: Life Technologies and Expression Analysis (LTEA) Assay for Cytochrome P450 4A22 (CYP4A22) using HepaRG (AID 2283495)
How it was run: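 Readout is CYP4A22 transcript induction or loss, quantified by qRT-PCR and normalized to ACTB, GAPDH and POLR2A. Human HepaRG cells receive test chemicals for 48 h at eight half-log concentrations from 100 uM in 0.5% DMSO.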

Measured: AC50

Hypoxia-inducible factor 1-alpha (Homo sapiens), sequence (Q16665 whole entry, looked up): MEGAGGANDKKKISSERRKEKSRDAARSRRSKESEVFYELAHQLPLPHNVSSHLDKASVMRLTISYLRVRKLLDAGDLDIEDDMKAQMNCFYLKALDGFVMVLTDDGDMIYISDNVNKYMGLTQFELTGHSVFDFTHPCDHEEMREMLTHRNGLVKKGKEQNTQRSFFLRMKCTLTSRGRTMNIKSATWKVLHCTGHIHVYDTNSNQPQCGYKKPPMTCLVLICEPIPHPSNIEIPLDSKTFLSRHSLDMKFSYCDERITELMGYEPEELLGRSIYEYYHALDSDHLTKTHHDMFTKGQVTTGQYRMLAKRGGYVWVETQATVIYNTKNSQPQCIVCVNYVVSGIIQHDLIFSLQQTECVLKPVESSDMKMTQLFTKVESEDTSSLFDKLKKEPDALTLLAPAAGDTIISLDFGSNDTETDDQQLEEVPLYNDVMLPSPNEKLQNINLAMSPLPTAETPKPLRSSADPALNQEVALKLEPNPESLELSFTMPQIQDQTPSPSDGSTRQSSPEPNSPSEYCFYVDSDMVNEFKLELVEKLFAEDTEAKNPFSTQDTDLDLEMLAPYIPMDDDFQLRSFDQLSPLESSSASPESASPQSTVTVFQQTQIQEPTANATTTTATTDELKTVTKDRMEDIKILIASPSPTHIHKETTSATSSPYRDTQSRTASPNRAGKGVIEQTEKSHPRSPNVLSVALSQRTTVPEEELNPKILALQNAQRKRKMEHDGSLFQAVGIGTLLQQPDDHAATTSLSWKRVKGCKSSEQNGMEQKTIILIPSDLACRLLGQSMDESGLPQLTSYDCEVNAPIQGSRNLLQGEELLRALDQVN
Cytochrome P450 3A7 (Homo sapiens), sequence (P24462 whole entry, looked up): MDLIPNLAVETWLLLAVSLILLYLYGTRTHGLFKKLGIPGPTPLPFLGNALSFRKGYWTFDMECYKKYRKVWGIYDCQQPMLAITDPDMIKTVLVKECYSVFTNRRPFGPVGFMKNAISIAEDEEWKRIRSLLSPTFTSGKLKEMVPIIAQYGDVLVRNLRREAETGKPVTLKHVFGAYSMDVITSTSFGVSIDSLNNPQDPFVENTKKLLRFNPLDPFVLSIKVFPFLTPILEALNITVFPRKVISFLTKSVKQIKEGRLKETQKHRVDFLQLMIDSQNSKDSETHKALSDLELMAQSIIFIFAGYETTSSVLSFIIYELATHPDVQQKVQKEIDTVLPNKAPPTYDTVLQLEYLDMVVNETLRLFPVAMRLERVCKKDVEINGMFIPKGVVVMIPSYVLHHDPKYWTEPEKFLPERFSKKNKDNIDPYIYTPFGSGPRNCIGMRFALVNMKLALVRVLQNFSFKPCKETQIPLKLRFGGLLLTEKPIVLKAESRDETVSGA

COc1ccc(-c2ccccc2)cc1NNC(=O)OC(C)C
not listed: [16] | [17] | [18]
inactive: all other assays above

COc1cc(OC)nc(NC(=O)NS(=O)(=O)c2ncccc2OCC(F)(F)F)n1
active: [3] 0.239 µM | [8] 0.19 µM | [10] 0.237 µM
not listed: [9] | [17] | [18]
inactive: all other assays above

CC(C)N1C(=O)c2ccccc2NS1(=O)=O
not listed: [9] | [16] | [17] | [18]
inactive: all other assays above

Cc1ccc(N=CN(C)C=Nc2ccc(C)cc2C)c(C)c1
not listed: [9] | [16] | [18]
inactive: all other assays above

Nc1c(Cl)c(Cl)nc(C(=O)O)c1Cl
not listed: [9] | [17] | [18]
inactive: all other assays above

OC(c1ccc(Cl)cc1)(c1ccc(Cl)cc1)C(Cl)(Cl)Cl
inactive: [1] | [2] | [3] | [9] | [11] | HGF (gene 3082)
active: [4] 83.5 µM | CYP3A5 (gene 1577) 50 µM | [5] 63.2 µM | [6] 75.9 µM | [7] 77.3 µM | [8] 87.7 µM | [10] 89.3 µM | [12] 80.1 µM | [13] 50 µM | [14] 77.6 µM | [15] 73.6 µM

CC(C)=CC1C(C(=O)OCc2coc(Cc3ccccc3)c2)C1(C)C (stereo not drawn)
not listed: [4] | [9] | [16] | [17]
inactive: all other assays above

Cn1c(-c2ccccc2)cc(-c2ccccc2)[n+]1C
active: [1] 81.3 µM | [4] 44.1 µM | CYP3A5 (gene 1577) 79 µM | [5] 21.9 µM | [6] 57.2 µM | [7] 65.9 µM | [8] 50 µM | [10] 40.2 µM | [12] 35 µM | [13] 13.4 µM | [15] 50 µM
inactive: [2] | [3] | [11] | HGF (gene 3082) | [14]
